ssDAF12 agonist: activates DAF-12 receptor from parasite S. stercoralis; HEK293 ssDAF-12/GRIP1 lit1-tk-luc reporter, luminescence; % of 3 µM dafachronic acid response; activation, % at 6.8 µM; 1% of 370,000 active; AID 652126;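 active means activation above the mean over all tested compounds plus 3 SD, cut at about 0.9% in these data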
DAX1 inh-1: inhibitors of human orphan nuclear receptor DAX1 (NR0B1); HEK293 Gal4-DAX1 luciferase reporter, luminescence; inhibition, % at 6.75 µM; 0.99% of 340,000 active; AID 504766;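 active means inhibition above the mean over all tested compounds plus 3 SD, cut at about 4.2% in these data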;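 further: inhibition shows as a rise in luminescence from relieved DAX1 repression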
Target sequence (P51843 207-470 limits assumed): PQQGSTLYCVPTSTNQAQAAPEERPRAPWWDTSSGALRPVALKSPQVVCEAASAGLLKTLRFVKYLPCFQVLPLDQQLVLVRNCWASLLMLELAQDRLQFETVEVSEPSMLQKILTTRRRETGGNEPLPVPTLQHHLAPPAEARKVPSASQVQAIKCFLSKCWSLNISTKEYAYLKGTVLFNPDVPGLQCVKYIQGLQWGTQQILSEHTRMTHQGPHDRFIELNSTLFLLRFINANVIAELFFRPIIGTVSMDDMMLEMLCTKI
hcDAF12 agonist: H. contortus DAF-12 activation, primary screen; HEK293 hcDAF-12 lit1-tk-luc reporter, luminescence; 0% DMSO, 100% Δ7-dafachronic acid; activation, % at 6.8 µM; 1.4% of 370,000 active;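 active means activation above the mean of all tested compounds plus 3 SD, cut at about 5.5% in these data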
hgDAF12 agonist: activates the H. glycines DAF-12 receptor ligand-binding domain. HEK293 GAL4-hgDAF12 UAS-luciferase reporter, agonist luminescence; normalized to butyrate control. activation, % at 6.8 µM. 1.8% of 370,000 active. AID 687014;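 active means activation above a cutoff set at the mean of all screened compounds plus 3 SD, cut at about 10% in these data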
AHR act: activates the human aryl hydrocarbon receptor. 2.5% of 320,000 active. AHR-responsive luciferase reporter cells, luminescence. AID 2796. activation, % at 5 µM; in the data active means activation above about 47%
DAX1 inh-2: DAX1 (NR0B1) inhibition, primary screen | inhibition, % at 6.8 µM | HEK293T StAR-luciferase reporter, SF-1/DAX-1 repression relief | 1.1% of 370,000 active | AID 652010;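 active means inhibition above the mean over all tested compounds plus 3 SD, cut at about 3.6% in these data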;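 further: higher inhibition means more luminescence from relief of DAX-1 repression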
AHR act cf: human AHR activation, confirmation. shares compounds with AHR act. human cells, AHR-responsive luciferase reporter, luminescence. activation, % at 9 µM. 87% of 2,300 active. AID 2845; in the data active means activation above about 49%;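 further: HepG2 hepatoma cells carrying a DRE-driven firefly luciferase reporter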
PXR counter: activates human PXR in AHR activator counter-screen; shares compounds with AHR act; cell-based PXR reporter, luciferase luminescence; activation, % at 11.6 µM; 88% of 2,300 active; in the data active means activation above about 11%;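 further: human hepatoma DPX-2 cells expressing full-length human PXR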
DAX1 inh confirm: confirmation of human DAX1 (NR0B1) inhibitors | 87% of 2,400 active | shares compounds with DAX1 inh-2 | HEK293T StAR-promoter luciferase reporter, SF-1/DAX-1 repression | AID 652134 | inhibition, % at 6.8 µM;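 active means inhibition above the average of every tested compound plus 3 SD, cut at about 3.8% in these data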;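 further: active compounds raise luminescence by relieving repression of the StAR reporter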
SF1 mutant ctr: counter-screen for DAX1 inhibitors: nonselective inhibitors with SF-1 AF2 mutant; shares compounds with DAX1 inh-2; HEK293 StAR-luciferase, luminescence; inhibition, % at 6.8 µM; 78% of 2,400 active;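 active means inhibition above the mean of all tested compounds plus 3 SD, cut at about 3% in these data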
LXR ag: counter-screen for hcDAF-12 agonists: agonists of human LXR-beta | shares compounds with hcDAF12 agonist | HEK293 Gal4-LXR tk-luc reporter, luminescence, 24 h; normalized: DMSO 0%, positive control 100% | activation, % at 6.8 µM | 3,400 tested, under 10 active | AID 743027;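 active means mean percent activation of the reporter above a cutoff set as the average over tested compounds plus their standard deviation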
Target sequence (P55055 whole entry, looked up, the tested form may be a part): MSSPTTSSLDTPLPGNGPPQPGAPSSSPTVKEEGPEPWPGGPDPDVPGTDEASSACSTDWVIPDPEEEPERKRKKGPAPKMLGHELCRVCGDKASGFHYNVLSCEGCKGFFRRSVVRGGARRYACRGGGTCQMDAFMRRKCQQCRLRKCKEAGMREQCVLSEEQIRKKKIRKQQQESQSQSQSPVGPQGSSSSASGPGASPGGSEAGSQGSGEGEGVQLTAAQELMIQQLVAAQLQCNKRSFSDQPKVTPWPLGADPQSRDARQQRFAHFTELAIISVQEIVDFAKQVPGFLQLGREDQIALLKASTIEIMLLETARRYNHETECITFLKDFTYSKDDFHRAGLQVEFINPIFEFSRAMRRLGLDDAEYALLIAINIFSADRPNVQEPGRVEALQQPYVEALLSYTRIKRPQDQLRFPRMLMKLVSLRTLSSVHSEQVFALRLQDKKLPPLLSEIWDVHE
hcDAF12 ag: confirmation of H. contortus DAF-12 agonists. shares compounds with hcDAF12 agonist. HEK293 hcDAF-12 lit1-tk-luc reporter, luminescence; % of Δ7-dafachronic acid response. activation, % at 6.8 µM. 61% of 3,400 active;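 active means mean activation across triplicate tests above the threshold derived from the earlier primary screen, cut at about 5.5% in these data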
hgDAF12 ag: hgDAF-12 agonism, confirmation assay. activation, % at 6.8 µM. shares compounds with hgDAF12 agonist. HEK293 GAL4-hgDAF12 luciferase reporter, agonist mode; percent of butyrate response. 80% of 3,300 active;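 active means mean activation over triplicate wells above the hit cutoff derived from the earlier primary screen, cut at about 11% in these data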
LXR ag 2: LXR-beta agonism as DAF-12 counter-screen; shares compounds with hgDAF12 agonist; HEK293 Gal4-LXR luciferase reporter, 24 h; activation, % at 6.8 µM; 3,300 tested, under 10 active; AID 743051;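 active means mean activation of the triplicate above a set limit carried over from the primary screen, none filed active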
Hits are given with their value; n = inactive; x = no result given. Shown are actives, neighbours in structure and some others; about 5.7% of the full set was active somewhere.

SMILES	ssDAF12 agonist	DAX1 inh-1	hcDAF12 agonist	hgDAF12 agonist	AHR act	DAX1 inh-2	AHR act cf	PXR counter	LXR ag	hcDAF12 ag	hgDAF12 ag	LXR ag 2	others
COc1ccc(OC)c(CCNC(=O)CSc2ccsc2[N+](=O)[O-])c1	n	n	n	n	n	n	x	x	x	x	x	x
Cc1ccc(-c2cc(-c3cccc(F)c3)n[nH]2)c(O)c1	2.5	5.0	12.7	13.5	126.0	4.2	141.8	15.9	n	7.6	16.9	n
COc1ccccc1-c1noc(-c2ccccc2)n1	n	n	n	13.7	121.5	3.7	101.1	26.2	x	x	18.8	n
CC(C)c1ccc(CNNC(=O)c2ccccc2)cc1	n	n	n	n	n	n	x	x	x	x	x	x
C(=N\Nc1nc2ccccc2s1)/c1ccco1	2.6	n	16.6	15.3	102.8	6.7	105.1	30.1	n	11.8	20.9	n	DAX1 inh confirm=17.8;SF1 mutant ctr=8.2
COc1cccc(-c2noc(-c3cccnc3)n2)c1	n	4.2	n	13.9	85.0	n	133.9	n	x	x	15.2	n
CCN(Cc1ccccc1)c1ccc(/C=C(\C#N)c2ccccn2)cc1	2.1	n	9.3	27.0	86.4	5.1	70.1	43.9	n	n	12.7	n	DAX1 inh confirm=3.7;SF1 mutant ctr=5.7
NNC(=O)c1ccc2nc(-c3ccc(Br)cc3)cn2c1	n	n	n	14.8	99.8	n	49.9	21.3	x	x	17.9	n
CN(C)c1ccc(Nc2nc(-c3cccnc3)cs2)cc1	1.3	n	12.3	18.2	89.6	n	62.5	27.2	n	9.7	22.8	n
COc1cccc(-c2noc(-c3ccc(Br)o3)n2)c1	n	n	n	15.8	83.7	4.4	87.7	n	x	x	17.2	n
O=C(NCCCc1ccccc1)C1CCN(c2nc(-c3ccc(Br)cc3)cs2)CC1	n	x	n	n	x	x	x	x	x	x	x	x
CCc1ccc(NC(=O)c2cnn(-c3ccccc3)c2C2CCNCC2)cc1	n	n	n	n	n	n	x	x	x	x	x	x
O=C(Nc1nc2ccccc2s1)c1ccc(Cl)s1	n	6.5	8.4	15.1	82.3	4.0	50.2	11.6	n	7.2	21.1	n
O=C(O)CCN1CCOCC1	n	n	n	n	n	n	x	x	x	x	x	x
Fc1ccc(-n2nnc(-c3cccnc3Cl)n2)cc1	n	4.4	7.2	16.8	79.4	n	69.2	18.6	n	n	17.3	n
Clc1ccc(-c2cn3cc(Cl)ccc3n2)cc1	3.2	n	19.7	14.1	87.5	n	123.9	19.2	n	17.9	21.6	n
CC1CC1c1ccc(/C=C(\C#N)C(=O)Nc2ccc(Cl)cc2)o1 (centres undefined)	n	n	n	13.8	89.8	n	n	44.6	x	x	14.5	n
CCn1c(C)nc2cc(C(=O)NNC(=S)Nc3ccc(Cl)cc3)ccc21	n	n	n	n	n	n	x	x	x	x	x	x
C(=C\c1ccccn1)/c1ccncc1	n	n	n	n	n	n	x	x	x	x	x	x
CC1(C)C(=O)CC[C@]2(C)C3C(=O)C=C4[C@H]5C[C@@](C)(C(=O)O)CC[C@]5(C)CC[C@]4(C)[C@]3(C)CC[C@@H]12 (some centres undefined)	n	n	n	n	n	n	x	x	x	x	x	x
Cc1ccc(-c2cc(-c3ccccc3C)[nH]n2)c(O)c1	n	n	6.8	13.9	101.5	n	136.0	18.1	n	n	16.6	n
CCC1(c2ccccc2)ON(c2c(Br)cccc2Br)C1=O (centres undefined)	n	n	n	n	n	n	x	x	x	x	x	x
Cc1cc(OCc2cc(C(=O)N(C)CCOc3ccccc3)no2)cc(C)c1Cl	n	n	n	n	n	n	x	x	x	x	x	x
Clc1cccc(Nc2nc(-c3ccncc3)cs2)c1	n	n	n	13.6	98.0	n	96.0	11.2	x	x	n	n
CC(=O)Nc1ccc2c(c1)C(=O)c1ccccc1C2=O	n	n	6.5	14.3	152.2	n	120.9	34.9	x	x	17.7	n
SMILES	ssDAF12 agonist	DAX1 inh-1	hcDAF12 agonist	hgDAF12 agonist	AHR act	DAX1 inh-2	AHR act cf	PXR counter	LXR ag	hcDAF12 ag	hgDAF12 ag	LXR ag 2	others
O=C(N/N=C/c1c[nH]c2ccccc12)c1cc(-c2ccc3ccccc3c2)n[nH]1	n	n	7.9	24.8	145.3	n	52.6	11.7	n	n	n	n
Nc1cccc2c1C(=O)N(CCOc1ccc(F)cc1)C2=O	n	n	10.5	16.8	97.7	n	86.7	28.6	n	9.3	17.6	n
O=C(CCNC(=O)c1ccc([N+](=O)[O-])cc1)NCCC1=CCCCC1	n	n	n	n	n	n	x	x	x	x	x	x
CCOC(=O)C1=NNC(C(=O)c2ccccc2)C1c1ccc(OC)cc1 (centres undefined)	n	n	n	n	n	n	x	x	x	x	x	x
CCOC(=O)C1(Cc2ccccc2)CCN(C2Cc3ccccc3C2)CC1	n	n	n	n	n	n	x	x	x	x	x	x
Cc1ccc(-n2c(C)cc(C(=O)COc3cccnc3[N+](=O)[O-])c2C)cc1	n	n	n	n	n	n	x	x	x	x	x	x
O=C1c2ccccc2C(=O)N1CCOc1ccccc1	1.2	n	6.9	13.6	96.5	n	167.2	21.3	n	8.8	16.6	n
Fc1ccccc1-c1ccc(/C=N/Nc2nc3ccccc3[nH]2)o1	3.4	n	12.6	20.8	84.2	n	77.8	10.7	n	13.2	17.8	n
Cn1c(=O)c2nc(Cl)c(-c3ccccc3)nc2n(C)c1=O	n	n	n	n	n	n	x	x	x	x	x	x
CC1CCC(=NNC(=O)c2ccccc2-n2cccc2)CC1 (centres undefined)	n	n	n	n	n	n	x	x	x	x	x	x
CC(=O)Nc1cccc(-c2csc(Nc3ccc(C)cn3)n2)c1	n	n	12.8	17.4	145.2	5.5	n	33.8	n	8.3	20.6	n
COC(=O)c1ccc(Oc2c(F)c(F)nc(N3CCOCC3)c2F)cc1	n	n	n	n	n	n	x	x	x	x	x	x
O=C(NCCN1CCOCC1)c1ccc(CS(=O)(=O)c2ccc(Cl)cc2)o1	n	n	n	n	n	n	x	x	x	x	x	x

From PubChem BioAssay
